Screening results from PubChem.
HT1080-NT tox: qHTS for induction of synthetic lethality in tumor cells producing 2HG: qHTS for the HT-1080-NT fibrosarcoma cell line; 360,000 compounds, 1.6% hits; HT-1080-NT fibrosarcoma viability, CellTiter-Glo ATP luminescence, 48 h; Potency, µM (top dose mostly 46.1 µM), for the others: at the top dose activity, negative = less viability, usual class: cytotoxic; AID 686970, 2013;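 note: NT is the 2HG producing partner of a matched IDH1 knockdown line; 0% = DMSO-treated cells and -100% = media-only wells without cells; nearly all actives have a fitted effect of over 55% in size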
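HT-1080-NT fibrosarcoma cells (2HG-overproducing), 750 cells/well in RPMI with 5% FBS, dosed after 2 h and incubated 48 h at 37C. CellTiter-Glo luminescence normalized to DMSO and no-cell wells; concentration-response curves fitted and classed.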
KB-V1 cytotox: qHTS assay for MDR1-selective chemotherapeutics: Primary screen using the drug-selected MDR subline cells KB-V1. KB-V1 MDR cells viability, CellTiter-Glo, 72 h. Potency, µM (doses to about 46.1 µM), actives largely listed as cytotoxic. 400,000 compounds, 3.4% hits; note: % is set by controls: 0 for no effect and ±100 for the full control effect; nearly all actives have a fitted effect of over 60% in size
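Drug-selected KB-V1 cells, grown in DMEM lacking phenol red with 10% FBS, receive compound titrations; after three days at 37 degrees C, surviving cell ATP is quantified by CellTiter-Glo luminescence and responses normalized and curve-fitted.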
SW480 rereplic: A quantitative high throughput screen for small molecules that induce DNA re-replication in SW480 colon adenocarcinoma cells | Potency, µM (doses to about 46.1 µM), for the others: top-dose re-replication activation, actives largely listed as activators | SW480 DNA re-replication, Hoechst DNA content imaging, 48 h | 340,000 compounds, 1.8% hits; note: % of control where 0% means no effect; nearly all actives have a fitted effect of over 55% in size
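DNA re-replication was detected as more nuclei of elevated Hoechst intensity after 48 hr exposure to compound (23 nL pinned per well of 250 cells).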
MCF10A rerep: A quantitative high throughput screen for small molecules that induce DNA re-replication in MCF 10a normal breast cells. MCF 10A DNA re-replication, Hoechst nuclear intensity, 48 h. Potency, µM (doses to about 46.1 µM), without a hit: top-dose activity, positive = re-replication, actives largely listed as activators. 350,000 compounds, 2.9% hits. AID 624296, 2012; note: % of control where 0% means no effect; nearly all actives have a fitted effect of over 50% in size
HT1080 IDH1KD tx: qHTS for induction of synthetic lethality in tumor cells producing 2HG: qHTS for the HT-1080-IDH1KD cell line | AID 686971, 2013 | HT-1080 IDH1 knockdown viability, ATP luminescence, 48 h | Potency, µM (series often up to 46.1 µM), for the others: at the highest dose activity, negative = toxicity, most hits filed as cytotoxic | 360,000 compounds, 2% hits;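 note: 0% = DMSO wells and -100% = cell-free medium wells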
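Viability of IDH1-knockdown HT-1080 fibrosarcoma cells was assessed by CellTiter-Glo after 48 h at 37 °C with titrated compound; concentration-effect curves were classified by fit quality and response size.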
KB-3-1 tox: qHTS assay for MDR1-selective chemotherapeutics: Primary screen using the parental adenocarcinoma cell KB-3-1; KB-3-1 viability, CellTiter-Glo ATP luminescence, 72 h; Potency, µM (titrated, usually from 46.1 µM), hits mostly cytotoxic; 400,000 compounds, 1.4% hits; note: % is set by controls: 0 for no effect and ±100 for the full control effect; nearly all actives have a fitted effect of over 60% in size
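KB-3-1 cells, DMEM (no phenol red) + 10% FBS; compound by pin transfer, 72 h, 37 °C. Readout: CellTiter-Glo luminescence after 10 min. Data normalized, curve-fitted.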
Starred values were filed as active, the others as inactive; i = inactive; ? = inconclusive; / = not tested or not shown; ! = repeats disagree. A selection: hits, their analogues and other compounds. The true share with any hit is near 8%. Calls come from the whole dose curve; as a rule, active = well fitted curve in the direction sought with a large enough effect; inconclusive = small, poorly fitted or top-dose-only effect, or another doubt; inactive = no such curve, though single readings can be large; an effect the other way counts as inactive or inconclusive. Potency is the fitted concentration of half-maximal effect.

SMILES	HT1080-NT tox	KB-V1 cytotox	SW480 rereplic	MCF10A rerep	HT1080 IDH1KD tx	KB-3-1 tox
CCCCOc1ccc(OC(=O)c2sc3ncn(Cc4cccc(F)c4)c(=O)c3c2C)cc1	/	?	/	/	/	i
O=C(CCN1C(=O)NC2(CCCC2)C1=O)Nc1ccc(-c2nc3ccccc3s2)cc1	13%	i	16µM*	23µM*	15%	i
CCc1nc(-c2cc(S(=O)(=O)N3CCN(c4ccc(F)cc4)CC3)ccc2OC)no1	/	i	/	/	/	i
COCCn1c(SCC(=O)Nc2sc(C)c(C)c2C#N)nnc1-c1ccc(OC)cc1	6%	9.2µM*	-4%	13%	18%	i
NS(=O)(=O)c1ccc(NC(=O)Nc2ccccc2)cc1	3%	i	-6%	-36%	4%	i
CCCN1C(=O)C(=O)c2cc(Cl)ccc21	15µM*	i	16µM*	21µM*	15µM*	i
CCc1ccc(NC(=O)CSC2=Nc3ccccc3C3=NC(CCC(=O)NCCc4ccccc4)C(=O)N23)cc1 (stereo not drawn)	/	i	/	/	/	i
Cc1ccc(NC(=O)c2cccs2)cc1S(=O)(=O)Nc1cccc(Cl)c1	-16%	i	1%	?	-30%	i
COc1cccc(N2CCN(C(=O)C3CCCN(S(=O)(=O)c4ccc5c(c4)oc(=O)n5C)C3)CC2)c1 (stereo not drawn)	12%	i	-26%	1%	-5%	12µM*!
O=C(N/C=C/c1ccccc1)c1cccc([S+](=O)([O-])Nc2ccccc2F)c1	/	?	/	/	/	i
C#CCNC(=O)C1=C[C@H](C(C)(C)C)C[C@H](OCc2ccc(CO)cc2)O1	3%	i	-25%	18µM*	?	i
Cc1cccc(C(=O)Nc2sc(-c3ccccc3)cc2C(=O)O)c1	-3%	i	1%	?	-4%	i
c1ccc2nc(N3CCN(Cc4ccc5c(c4)OCO5)CC3)cnc2c1	-25%	?	?	?	-24%	i
COc1ccc(-c2cc(C)nc3c(-c4ccc(OC)c(OC)c4)c(C)nn23)cc1	/	i	/	/	/	i
NC(=O)c1oc2ccccc2c1NC(=O)c1nc2ccccc2s1	19%	i	17%	12%	26%	i
COc1ccc(-c2csc(Cc3nnc(N4CCOCC4)n3-c3ccccc3)n2)cc1	12%	18µM*	4%	4%	1%	i
COc1ccc(OC)c(C2=NOC(C(=O)NCc3ccco3)C2)c1 (stereo not drawn)	-19%	16µM*	?	13µM*	?	?
O=C(Nc1nnc(S(=O)(=O)N2CCc3ccccc32)s1)c1cccc(Cl)c1	/	?	/	/	/	i
CCCN1C2CCCC1CC(NC(=O)Nc1cccc(C(C)=O)c1)C2 (stereo not drawn)	13%	i	0%	5%	12%	i
CCOc1cc2sc(N3CCC(C(=O)Nc4ccc(C)cc4C)CC3)nc2cc1Br	/	i	/	/	/	i
Cn1c(=O)n(C)c2cc(N3CCOCC3)c(NC(=O)c3ccc(Cl)cc3)cc21	/	i	/	/	/	i
Cc1ccc(CNC(=O)C2CC(c3cccc(F)c3)=NO2)cc1 (stereo not drawn)	13%	?	-4%	5.8µM*	6%	i
CCCCOc1ccc(S(=O)(=O)Nc2cccc(-c3ccc(N4CCOCC4)nn3)c2)cc1	/	?	/	/	/	i
Cc1[nH]c2ccccc2c1C(=O)CN1C(=O)C(=O)N(Cc2ccco2)C1=O	0%	i	-5%	0%	12%	i
O=C(O)CCc1cccc2ccccc12	/	i	/	/	/	i
SMILES	HT1080-NT tox	KB-V1 cytotox	SW480 rereplic	MCF10A rerep	HT1080 IDH1KD tx	KB-3-1 tox
CCC(C(=O)Nc1ccc(C(C)=O)cc1)n1c(C)c2cnn(-c3ccccc3)c(=O)c2c1C (stereo not drawn)	/	i	/	/	/	i
CCc1nc(NC(C)(C)C)c2cnn(-c3ccccc3)c2n1	?	i	?	23µM*	?	i
CC(=O)N(C)Cc1ccc(C(=O)CCl)cc1	-2%	i	?	13µM*	-16%	i
COc1ccc(CCN2CCCC(CN(C)Cc3cc(OC)ccc3OC)C2)cc1 (stereo not drawn)	?	i	-7%	0.65µM*	-28%	i
CCCCCCC[n+]1ccc(/C=C/c2c(C)[nH]c3ccccc23)cc1	/	i	/	/	/	0.65µM*
Cc1nc(-c2ccc(F)cc2)c(CC(=O)N(C)CC(=O)Nc2ccc(Cl)c(C(F)(F)F)c2)s1	?	i	?	?	16µM*	i
Cc1nc(Cc2nnc(SC(C)C(=O)N3c4ccccc4NC(=O)C3(C)C)o2)cs1 (stereo not drawn)	12%	i	2%	0%	6%	i
O=C(NC1CCCCC1)c1ccc(S(=O)(=O)NCc2ccco2)cc1	7%	15µM*	-10%	3%	7%	i
O=C1N/C(=C/c2cccn2-c2ccccc2)C(=O)N1Cc1ccc(F)cc1	-20%	i	1%	1%	-20%	i
COCc1ccc(C(=O)NCC2(N3CCCCC3)CCCCC2)cc1	?	i	1%	14%	21%	i
O=C1N/C(=N\c2ccccn2)SC1Cc1ccc(Cl)cc1 (stereo not drawn)	-14%	i	-14%	?	-15%	i
c1ccc(-n2c(-c3ccncc3)nnc2-c2ccco2)cc1	4%	i	-5%	10%	-4%	i
CCCCC(O)(c1ccc(F)cc1)C(CN1CCOCC1)c1ccc(Cl)cc1 (stereo not drawn)	?	8.2µM*	?	7.3µM*	?	?
OC(CNCc1ccccc1)c1ccccc1 (stereo not drawn)	2%	i	-11%	-5%	14%	i
CCS(=O)c1scc(-c2ccc(Cl)cc2)c1C#N (stereo not drawn)	-4%	21µM*	-7%	9%	0%	?
CN(C(=O)COC(=O)C1CCN(S(=O)(=O)c2c(Cl)cccc2Cl)CC1)C1CCCCC1	9%	i	3.7µM*	?	-1%	i
CC(C)(C)CN1CCN(Cc2cc3ccccc3[nH]2)CC1CCO (stereo not drawn)	-5%	i	?	0.65µM*	-3%	?
Brc1ccc(-c2noc(COc3ccc4c(c3)CCC4)n2)o1	-5%	i	-11%	10%	-3%	i
Cc1ccc(-c2nc3cc(C(C)C)ccc3o2)cc1NC(=O)c1cc2ccccc2o1	/	i	/	/	/	i
CCOC(=O)C1(Cc2cccc(F)c2)CCN(Cc2cn(CC)nc2C)CC1	4%	?	2%	-2%	-12%	i
